Assay results as given in PubChem BioAssay (NCATS).
“And” between values parts separate entries of the source, which are not always exact repeats. Equal values may be shown once. Inconclusive results are not listed. Entries that show only a call come without a potency. The source made the active and inactive calls. Unless noted, calls come from the whole dose curve. Square brackets hold non-standard residues; d marks the D form. Peptide text beside a SMILES is read from it. * marks the point of attachment. Sta = CC(C)C[C@H](N)[C@@H](O)CC(=O)O; Isovaleryl = CC(C)CC(=O)*

Legend:
[1] = Cytotoxicity counterscreen for inhibitors of SARS-CoV-2 cell entry (AID 1645845); note: nearly all actives have a fitted effect of over 50% in size; note: potency is the fitted concentration of half-maximal effect
Outline: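 48 h compound treatment (after 1 h preincubation), HEK293-ACE2 cells, 37 C/5% CO2; ATP luminescence endpoint; normalized to cell wells and media blanks.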

[2] = Primary qHTS to identify inhibitors of SARS-CoV-2 cell entry (AID 1645846); settings: activity change, negative = inhibition: at 57.1 µM (top of the series) unless noted; note: nearly all actives have a fitted effect of over 45% in size; note: potency is the fitted concentration of half-maximal effect
Outline: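 Data are normalized to wells receiving SARS-CoV-2-S pseudoparticles and those given bald particles. Entry signal was luciferase luminescence in stable hACE2 Expi293F cells, 48 hr post-infection, after 1 hr compound pretreatment.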

[3] = VSVG counterscreen qHTS to identify inhibitors of SARS-CoV-2 cell entry (AID 1645847); note: potency is the fitted concentration of half-maximal effect; nearly all actives have a fitted effect of over 65% in size
Outline: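 Counterscreen using VSV-G (not spike) pseudotyped MLV particles on ACE2-expressing Expi293F cells after 1 h compound preincubation; infection ran 48 h at 37 °C. Data normalized to VSV-G PP and bald-PP wells.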

[4] = Primary qHTS for inhibitors of nuclear receptor binding SET domain protein 2 (NSD2) in an isogenic RCH-ACV NSD2 p.E1099K mutant (9B) (AID 1645876; active = well fitted inhibition curve with a large enough effect; note: nearly all actives have a fitted effect of over 70% in size)

SMILES: OC(CCCN1CCCCC1)(c1ccccc1)c1ccccc1
- Potency [1]: inactive
- activity change, negative = inhibition [2]: -24.7%

SMILES: CN1[C@@H]2CC[C@H]1CC(OC(=O)c1c[nH]c3ccccc13)C2 (stereo partly specified)
- Potency [1]: inactive
- Potency [2]: inactive

SMILES: CC(C)CC(=O)N[C@H](C(=O)N[C@H](C(=O)N[C@@H](CC(C)C)[C@@H](O)CC(=O)N[C@@H](C)C(=O)N[C@@H](CC(C)C)[C@@H](O)CC(=O)O)C(C)C)C(C)C (Isovaleryl-VV[Sta]A[Sta]-OH)
- Potency [1]: inactive
- activity change, negative = inhibition [2]: -12.9%

SMILES: CC1(C)O[C@@H]2C[C@H]3[C@@H]4C[C@H](F)C5=CC(=O)CC[C@]5(C)[C@H]4[C@@H](O)C[C@]3(C)[C@]2(C(=O)CO)O1
- Potency [1]: inactive
- Potency [2]: inactive

SMILES: FC(F)(F)C(F)(F)C(F)(F)C(F)(F)C(F)(F)C(F)(F)C(F)(F)C(F)(F)Br
- Potency [1]: inactive
- activity change, negative = inhibition [2]: -12.9%

SMILES: O=Cc1ccccc1C=O
- Potency [1]: inactive
- activity change, negative = inhibition [2]: -7.57%

SMILES: CCOC(=O)c1ccc(C#Cc2ccc3c(c2)C(C)(C)CCS3)nc1
- Potency [1]: inactive
- Potency [2]: inactive

SMILES: CC1=C(C)C(=O)C(C(CCCCCC(=O)O)c2ccccc2)=C(C)C1=O (stereo unspecified)
- Potency [1]: inactive
- Potency [2]: inactive

SMILES: CN1CCN(c2c(F)cc3c(=O)c(C(=O)O)cn(CCF)c3c2F)CC1
- Potency [1]: inactive
- activity change, negative = inhibition [2]: 2.09%

SMILES: CCCCC1(COC(=O)CCC(=O)O)C(=O)N(c2ccccc2)N(c2ccccc2)C1=O
- Potency [1]: inactive
- Potency [2]: inactive

SMILES: C/C=C/c1ccc(OC)cc1
- Potency [1]: inactive
- Potency [2]: inactive

SMILES: Brc1c(NC2=NCCN2)ccc2nccnc12
- Potency [1]: inactive
- Potency [2]: inactive

SMILES: C[C@H](CCC(=O)O)[C@H]1CC[C@H]2[C@@H]3C(=O)C[C@@H]4CC(=O)CC[C@]4(C)[C@H]3CC(=O)[C@]12C
- Potency [1]: inactive
- Potency [2]: inactive

SMILES: NC(=O)C1(N2CCCCC2)CCN(CCCC(=O)c2ccc(F)cc2)CC1
- Potency [1]: inactive
- activity change, negative = inhibition [2]: 3.21%

SMILES: Oc1cc(O)c2c(c1)O[C@H](c1ccc(O)c(O)c1)[C@H](O)C2
- Potency [1]: inactive
- activity change, negative = inhibition [2]: -5.55%

SMILES: CCOc1ccc(NC(C)=O)cc1
- Potency [1]: inactive
- Potency [2]: inactive

SMILES: COc1ccccc1N1CCN(CC(O)COc2cccc3ccccc23)CC1 (stereo unspecified)
- Potency [1]: inactive
- activity change, negative = inhibition [2]: -24.9% and -27.1%

SMILES: CC1(C)[C@@H]2CC[C@@]1(C)C(=O)C2
- Potency [1]: inactive
- Potency [2]: inactive

SMILES: COC(=O)C1=C(C)NC(C)=C(C(=O)OCCCN2CCC(c3ccccc3)(c3ccccc3)CC2)C1c1cccc([N+](=O)[O-])c1 (stereo unspecified)
- Potency [1]: 28.2 µM (active)
- Potency [2]: 8.91 µM (active)

SMILES: Nc1ccn([C@H]2CC[C@@H](CO)O2)c(=O)n1
- Potency [1]: inactive
- Potency [2]: inactive

SMILES: O=c1cc(CO)occ1O
- Potency [1]: inactive
- Potency [2]: inactive

SMILES: Cn1c(=O)c2c(ncn2CC2OCCO2)n(C)c1=O
- Potency [1]: inactive
- activity change, negative = inhibition [2]: -5.86%

SMILES: CCOc1ccc2nc(S(N)(=O)=O)sc2c1
- Potency [1]: inactive
- Potency [2]: inactive

SMILES: CCN(CC)CC(=O)Nc1c(C)cccc1C
- Potency [1]: inactive
- Potency [2]: inactive

SMILES: Cc1nnc(C(=O)NC(C)(C)c2nc(C(=O)NCc3ccc(F)cc3)c(O)c(=O)n2C)o1
- Potency [1]: inactive
- activity change, negative = inhibition [2]: -86.5% and -69.6%

SMILES: C=CCc1ccccc1OCC(O)CNC(C)C (stereo unspecified)
- Potency [1]: inactive
- activity change, negative = inhibition [2]: -22.8%

SMILES: C#C[C@]1(O)CC[C@H]2[C@@H]3[C@H](C)CC4=C(CCC(=O)C4)[C@H]3CC[C@@]21C
- Potency [1]: inactive
- Potency [2]: inactive
- activity change, negative = inhibition [2]: -14.1%

SMILES: O=C(O)C(=O)Nc1cccc(-c2nn[nH]n2)c1
- Potency [1]: inactive
- Potency [2]: inactive
- activity change, negative = inhibition [2]: -0.181%

SMILES: CC(=O)[C@H]1CC[C@H]2[C@@H]3CC=C4C[C@@H](O)CC[C@]4(C)[C@H]3CC[C@]12C
- Potency [1]: inactive
- Potency [2]: inactive

SMILES: Cc1ccc(/C=N/n2c(-c3ccccc3)csc2=S)cc1
- Potency [1]: inactive
- activity change, negative = inhibition [2]: -8.63%

SMILES: CCCc1cc(C(N)=S)ccn1
- Potency [1]: inactive
- Potency [2]: inactive
- activity change, negative = inhibition [2]: -4.59%

SMILES: CC(C)NCCCC1(C(N)=O)c2ccccc2-c2ccccc21
- Potency [1]: inactive
- Potency [2]: inactive

SMILES: Cn1cnc2c1c(=O)[nH]c(=O)n2C
- Potency [1]: inactive
- Potency [2]: inactive

SMILES: Cc1ccc(C(C)OC(=O)C2(C)CCC(C(=O)O)C2(C)C)cc1 (stereo unspecified)
- Potency [1]: inactive
- activity change, negative = inhibition [2]: -10.3%

SMILES: CCOC(=O)C(C)(C)Oc1ccc(Cl)cc1
- Potency [1]: inactive
- Potency [2]: inactive
- activity change, negative = inhibition [2]: -63%
- Potency [3]: 12.1 µM (active)

SMILES: CCn1cc(C(=O)O)c(=O)c2cc(F)c(N3CCN(C)CC3)cc21
- Potency [1]: inactive
- Potency [2]: inactive

SMILES: CCOC(=O)[C@H](CCc1ccccc1)N[C@H]1CS[C@H](c2cccs2)CN(CC(=O)O)C1=O
- Potency [1]: inactive
- Potency [2]: inactive
- activity change, negative = inhibition [2]: -4.69%

SMILES: C[C@]12CCC(=O)C=C1CC[C@@H]1[C@@H]2[C@@H](O)C[C@@]2(C)[C@H]1CC[C@]2(O)C(=O)CO
- Potency [1]: inactive
- Potency [2]: inactive
- activity change, negative = inhibition [2]: 4.28%

SMILES: Nc1nc2ncc(CNc3ccc(C(=O)N[C@@H](CCC(=O)O)C(=O)O)cc3)nc2c(=O)[nH]1
- Potency [1]: inactive
- Potency [2]: inactive

SMILES: Cc1cc(C(C)(C)C)cc(C)c1CC1=NCCN1
- Potency [1]: inactive
- Potency [2]: inactive
- activity change, negative = inhibition [2]: -16.7%

SMILES: CC/C(=C(/CC)c1ccc(O)cc1)c1ccc(O)cc1
- Potency [1]: inactive
- Potency [2]: 17.8 µM (active)

SMILES: C/C(=C(\CCOP(=O)(O)O)SC(=O)c1ccccc1)N(C=O)Cc1cnc(C)nc1N
- activity change, negative = cytotoxicity [1]: 0.654% [at 5.25 µM] (inactive)
- outcome [2]: inactive [at 5.25 µM]

SMILES: CCn1cc(C(=O)O)c(=O)c2cc(F)c(N3CCNCC3)nc21
- Potency [1]: inactive
- Potency [2]: inactive

SMILES: NC(=O)c1ncn([C@@H]2O[C@H](CO)[C@@H](O)[C@H]2O)c1N
- Potency [1]: inactive
- Potency [2]: inactive
- activity change, negative = inhibition [2]: -18.5%

SMILES: N=C(N)c1ccc2cc(OC(=O)c3ccc(N=C(N)N)cc3)ccc2c1
- Potency [1]: inactive
- Potency [2]: inactive
- activity change, negative = inhibition [2]: -3.1%

SMILES: CN1C(=O)CC(c2ccccc2)C1=O (stereo unspecified)
- Potency [1]: inactive
- activity change, negative = inhibition [2]: -27.2%

SMILES: OC[C@H]1O[C@@H](O[C@@H]2[C@@H](CO)O[C@](O)(CO)[C@H]2O)[C@H](O)[C@@H](O)[C@H]1O
- Potency [1]: inactive
- Potency [2]: inactive
- activity change, negative = inhibition [2]: -4.13%

SMILES: O=C(O)c1cccc(-c2noc(-c3ccccc3F)n2)c1
- Potency [1]: 6.31 µM (active)
- Potency [2]: inactive
- activity change, negative = inhibition [2]: -78%

SMILES: CC(=O)OCC(=O)[C@@]12N=C(C)O[C@@H]1C[C@H]1[C@@H]3CCC4=CC(=O)C=C[C@]4(C)[C@H]3[C@@H](O)C[C@@]12C
- Potency [1]: inactive
- Potency [2]: inactive
- activity change, negative = inhibition [2]: -14%

SMILES: O=c1oc2c(O)c(O)cc3c(=O)oc4c(O)c(O)cc1c4c23
- Potency [1]: inactive
- Potency [2]: inactive
- activity change, negative = inhibition [2]: -5.97% [at 27.1 µM]

SMILES: CCC1NC(=O)c2cc(S(N)(=O)=O)c(Cl)cc2N1 (stereo unspecified)
- Potency [1]: inactive
- activity change, negative = inhibition [2]: -25.9%

SMILES: CC(C)C(=O)Nc1cccc(C2CN3CCSC3=N2)c1 (stereo unspecified)
- Potency [1]: inactive
- activity change, negative = inhibition [2]: -6.4%

SMILES: CN(C)CCOC(c1ccccc1)c1ccccc1
- Potency [1]: inactive
- activity change, negative = inhibition [2]: -13.9%

SMILES: O=C(NCC1CN(c2ccc(N3CCOCC3=O)cc2)C(=O)O1)c1ccc(Cl)s1 (stereo unspecified)
- Potency [1]: inactive
- activity change, negative = inhibition [2]: -26.5% and -55.1%
- Potency [3]: 1.71 µM (active)

SMILES: NC(N)=NC(=O)c1nc(Cl)c(N)nc1N
- Potency [1]: inactive
- Potency [2]: inactive
- activity change, negative = inhibition [2]: -0.658% [at 114 µM]

SMILES: C[N+](C)(C)CCOC(=O)CCC(=O)OCC[N+](C)(C)C
- Potency [1]: inactive
- Potency [2]: inactive

SMILES: COc1ccc(-c2cc(C(F)F)nn2-c2ccc(S(N)(=O)=O)cc2)cc1F
- Potency [1]: inactive
- activity change, negative = inhibition [2]: 1.11%

SMILES: Cc1cc(=O)oc2cc(O)ccc12
- Potency [1]: inactive
- Potency [2]: inactive
- activity change, negative = inhibition [2]: -8.91%

SMILES: CC(C)(C)NCC(O)COc1cccc2c1CCC(=O)N2 (stereo unspecified)
- Potency [1]: inactive
- Potency [2]: inactive

SMILES: N[C@@H](CSSC[C@H](N)C(=O)O)C(=O)O
- activity change, negative = cytotoxicity [1]: 0.929% [at 0.702 µM] (inactive)
- activity change, negative = inhibition [2]: -10.6% [at 0.702 µM]

SMILES: C/C=C/C(=O)N(CC)c1ccccc1C
- Potency [1]: inactive
- Potency [2]: inactive
- activity change, negative = inhibition [2]: -9.15%

SMILES: C[C@]12C=CC(=O)C=C1CC[C@H]1[C@@H]3C[C@@H](O)[C@](O)(C(=O)CO)[C@@]3(C)C[C@H](O)[C@@]12F
- Potency [1]: inactive
- activity change, negative = inhibition [2]: 4.58%

SMILES: c1ccc([C@H]2CN3CCSC3=N2)cc1
- Potency [1]: inactive
- Potency [2]: inactive
- activity change, negative = inhibition [2]: -16.1%

SMILES: Nc1ccc(Cl)cc1C(=O)c1ccccc1F
- Potency [4]: inactive
